Sampled rows, rich in hits. Any-hit rate of the full collection: about 7.2%.
HEK293 tox: HEK 293 cell cytotoxicity | Potency, µM (highest dose often 115 µM), without a hit: at the top dose activity change, negative = cytotoxicity, actives largely listed as inhibitors | HEK 293 viability, ATP luminescence (CellTiter-Glo), 48-72 h | hit rate 6.6% among 94,000 | AID 1345083; note: nearly all actives have a fitted effect of over 60% in size
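ATP-coupled CellTiter-Glo luminescence served as viability read-out, recorded 10 min after reagent addition at room temperature. HEK 293 cells, 250 cells/well, had been incubated with pintool-transferred compound for 48 or 72 hr at 37 degree Celsius.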
NPR1 antag: human Npr1 receptor antagonism; Potency, µM (series often up to 46.3 µM), for the others: top-dose activity change, negative = inhibition, usual class: inhibitors; hit rate 1.6% among 76,000; AID 1347048; HEK293 hNpr1 GloSensor cGMP, ANP-stimulated luminescence; calls by dose curve; note: nearly all actives have a fitted effect of over 60% in size
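HEK293 cells stably expressing human Npr1 and cGMP GloSensor pGS-40F, loaded 2 h with 2% GloSensor reagent, given compound 30 min at room temperature. Luminescence read before and 20 min after 0.1 nM hNppA.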
3T3 cytotox: kills NIH 3T3 cells | NIH 3T3 viability, CellTiter-Glo ATP luminescence, 48-72 h | Potency, µM (top dose mostly 96.7 µM), for the others: at the top dose activity change, negative = cytotoxicity, actives largely listed as inhibitors | hit rate 4.3% among 94,000; note: nearly all actives have a fitted effect of over 55% in size
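Cytotoxicity is measured as loss of cellular ATP: NIH 3T3 cells (400/well) are exposed to compound for 48 or 72 hr at 37 °C, then CellTiter-Glo luminescence is imaged after 10 min at room temperature.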
SNCA viab count: reduces viability of HEK-293 SNCA reporter cells; HEK-293-SNCA-luc viability, GF-AFC fluorescence, 24 h; Potency, µM (highest dose often 57.1 µM), for inactives: at the top dose activity change, negative = cytotoxicity, most hits filed as cytotoxic; hit rate 0.12% among 150,000; AID 1671193;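 note: 0% = DMSO-treated cells and -100% = medium-only wells without cells; nearly all actives have a fitted effect of over 30% in size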
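HEK-293-SNCA-luc cells (1500/well) plated 24 h, then exposed 24 h to a dilution series; GF-AFC added 30 min at 37C, fluorescence 405/540 nm; normalised to medium-only and DMSO wells, Hill fit.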
SNCA expr inhib: inhibitors of alpha-synuclein (SNCA) gene expression; HEK-293 SNCA-luciferase knock-in, luminescence, 24 h; Potency, µM (top dose mostly 57.2 µM), for inactives: at the top dose activity change, negative = inhibition, hits mostly inhibitors; hit rate 0.17% among 140,000;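 note: plate controls were DMSO cells for no effect and cell-free wells for full effect; nearly all actives have a fitted effect of over 45% in size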
Luciferase inh: Photinus pyralis luciferase inhibition. P08659. purified P. pyralis luciferase, luminescence, biochemical. Potency, µM (doses to about 115 µM), most hits filed as inhibitors. hit rate 2.5% among 76,000. AID 1347043; note: nearly all actives have a fitted effect of over 65% in size
Target sequence (P08659 whole entry, looked up): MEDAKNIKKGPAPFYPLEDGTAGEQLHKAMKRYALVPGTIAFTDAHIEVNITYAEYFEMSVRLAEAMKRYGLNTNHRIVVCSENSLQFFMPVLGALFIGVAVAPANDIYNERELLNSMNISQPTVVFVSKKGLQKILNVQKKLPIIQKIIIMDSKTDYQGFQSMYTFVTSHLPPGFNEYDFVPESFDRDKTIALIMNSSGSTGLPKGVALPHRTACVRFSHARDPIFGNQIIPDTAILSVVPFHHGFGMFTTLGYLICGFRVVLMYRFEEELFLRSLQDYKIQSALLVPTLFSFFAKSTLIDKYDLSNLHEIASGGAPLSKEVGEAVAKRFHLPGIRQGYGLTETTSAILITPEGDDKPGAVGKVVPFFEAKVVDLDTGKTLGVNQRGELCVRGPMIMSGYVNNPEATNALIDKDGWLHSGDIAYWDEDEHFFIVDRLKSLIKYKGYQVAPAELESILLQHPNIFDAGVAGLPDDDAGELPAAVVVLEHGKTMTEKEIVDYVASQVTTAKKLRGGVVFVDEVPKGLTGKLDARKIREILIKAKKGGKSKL
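Biochemical qHTS: compound (6-point titration) added to 10uM D-luciferin plus 10uM ATP in Tris acetate pH 7.5 buffer with Mg, Tween-20 and BSA, then purified enzyme at 10nM; light output imaged.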
* marks the source's active call; other numbers are inactive results; i = inactive; ? = inconclusive; · = not tested or not shown; ! = repeats disagree; [ ] = remark or other dose. Unless noted, calls come from the whole dose curve; as a rule, active = well fitted curve in the direction sought with a large enough effect; inconclusive = small, poorly fitted or top-dose-only effect, or another doubt; inactive = no such curve, though single readings can be large; an effect the other way counts as inactive or inconclusive. Unless noted, % is set by controls: 0 for no effect and ±100 for the full control effect; potency is the fitted concentration of half-maximal effect.

SMILES	HEK293 tox	NPR1 antag	3T3 cytotox	SNCA viab count	SNCA expr inhib	Luciferase inh
Nc1nc2ccc(OC(F)(F)F)cc2s1	·	·	·	2%	16%	·
Cc1nc2n(c1C(=O)N(C)c1ccccc1)CCC(Nc1ccc(F)cc1)C2 (stereo unspecified)	?	0%[70.6 µM]	-20%[138 µM]	-14%[87.6 µM]	13%[87.6 µM]	i
COc1ccccc1-c1cc2c(nc1-c1ccccc1)nc(C(=O)NC1CCN(C)CC1)n2C	35µM*	-18%	20µM*	?	-6%	i
Cn1nccc1C(=O)N1CCC2(CC1)OC(=O)N(CCOc1ccccc1)C2(C)c1cccnc1 (stereo unspecified)	-5%	2%	?	8%	15%	i
Cc1nn(-c2ccccc2)c2c1C(C)N(C1CCN(C(=O)c3ccc(F)cc3)C1)C2=O (stereo unspecified)	45µM*	·	?	·	·	·
O=C(CCC1CCN(c2cc(NC3CC3)ncn2)CC1)Nc1ccccc1	?	?	-24%	11%	?	?
Cc1ccc2oc([C@H]3CCN(Cc4ccc(C(F)(F)F)cc4)C3)nc2c1	?	-26%[70.6 µM]	?	6%[87.6 µM]	76%[87.6 µM]	?
O=C(Cn1nc2c(cc1=O)CCCC2)N1CCN(Cc2ccccc2Cl)CC1	?	7%	28µM*	?	?	i
Cn1cc(CN2CCNc3cc(-c4ccccc4)ncc3C2)cn1	?	3%[70.6 µM]	-13%[138 µM]	-5%[87.6 µM]	102%[87.6 µM]	45µM*
Cc1c(C(C)NC(=O)c2cc(=O)[nH]c(=O)[nH]2)cnn1-c1cccc2ccccc12 (stereo unspecified)	?	0%	-38%	-20%	9%	i
COc1cccc(C(=O)Nc2cc(-c3cccnc3)nn2-c2ccccc2)c1	?	·	?	-15%	-9%	·
CC1CCN(C(=O)c2ccccc2OCC2CCCN(C(=O)C3CCOCC3)C2)CC1 (stereo unspecified)	-13%	·	?	-28%	10%	·
Fc1ccc(CN2Cc3[nH]cnc3C[C@H]2c2nc(-c3ccc(F)c(Cl)c3)no2)cc1	?	-25%[70.6 µM]	89µM*	-19%[87.6 µM]	29%[87.6 µM]	?
CN(c1cc(=O)c2ccnc(NCc3ccc4c(c3)OCO4)c2o1)C1CCOCC1	89µM*	-2%[70.6 µM]	32µM*	9%[87.6 µM]	6%[87.6 µM]	i
Cc1ccc(NC(=O)c2ccc3c(c2)N(C)C2CCCCCN2C3=O)cc1F (stereo unspecified)	32µM*	0%	?	17%[12.5 µM]	75%	i
CNC(=O)c1cccc(-c2cnc3[nH]cc(CC(=O)NC4CCC4)c3c2)c1	?	2%[70.6 µM]	40µM*	-24%[87.6 µM]	5%[87.6 µM]	?
O=[S+]([O-])(NC1CCN(c2ccnc3ccnn23)C1)c1cccs1 (stereo unspecified)	71µM*	·	?	4%[87.6 µM]	0%[87.6 µM]	·
Cc1ccc(C)c(Cn2ccn3nc(-c4ccc(F)cc4)c(CO)c3c2=O)c1	35µM*	?	?	-2%	-10%	i
COc1ccc(-c2ccc(NC(=O)c3ccccc3C)cc2)nn1	40µM*	·	?	·	·	·
Cc1nn2c(c1-c1cccnc1N1CCOCC1)N(C(=O)C(C)C)CCC2	i	4%[70.6 µM]	?	1%[87.6 µM]	0%[87.6 µM]	i
CN1CCCN(S(=O)(=O)c2ccc(Cl)cc2)c2ccccc21	?	0%	?	3%	-7%	i
COc1ccccc1-c1ccnc(N[C@H]2CO[C@H]3[C@@H]2OC[C@@H]3NS(=O)(=O)c2cccc3cccnc23)n1	-19%	6%	-23%	-11%	2%	i
COC(=O)[C@@H]1Cc2c([nH]c3ccccc23)[C@H]2C[C@H](NCCCn3ccnc3)C[C@@H](c3ccccc3F)N21	?	0%	5µM*	?	?	i
COc1ccc(NC(=O)Cc2c[nH]c3ncc(-c4cnn(C)c4)cc23)cn1	-9%[172 µM]	-1%[70.6 µM]	50µM*	-12%[87.6 µM]	37%[87.6 µM]	i
CN(C)CCCOCC1(C)COc2ccc(C(=O)Nc3ccc(F)c(Cl)c3)cc2N1 (stereo unspecified)	63µM*	-13%[70.6 µM]	40µM*	-1%[87.6 µM]	84%[87.6 µM]	i
SMILES	HEK293 tox	NPR1 antag	3T3 cytotox	SNCA viab count	SNCA expr inhib	Luciferase inh
Cn1nc(C2CCCN2)c2c(C(=O)N3CCC(F)CC3)cc(C3CC3)nc21 (stereo unspecified)	i	·	2%	-2%	?	·
CCN(Cc1ccncc1)C(=O)C1(Oc2ccc(C)cc2)CCNCC1	-2%	1%	-5%	-20%	-17%	i
CC1Oc2ccc(NC(=O)Cc3ccc(F)cc3)cc2CN(Cc2ccc(Cl)cc2)C1=O (stereo unspecified)	40µM*	-24%	28µM*	-3%	-15%	i
CC1=C[C@@H](CN(C)CCO)[C@H](C(C)C)C[C@H]1Cc1nnc(-c2ccccc2F)o1	?	-2%[70.6 µM]	?	?	-4%[87.6 µM]	i
Cc1ccc(C2c3cc(OCc4nc(C(=O)NCC5CC5)co4)ccc3CCN2C(=O)C2CC2)cc1 (stereo unspecified)	35µM*	-23%	28µM*	-7%	-24%	i
CCOc1cc(=O)n2c(c1C(=O)Nc1ccc(CC)cc1)CCCC2	-22%	-2%	-17%	9%	7%	?
Cc1ccc(C(=O)N2CCCC(N3C(=O)c4c(c(C)nn4-c4ccccc4)C3C(C)C)C2)cc1 (stereo unspecified)	45µM*	·	?	·	·	·
COc1ccc(CCC(=O)N2CCn3nnc(CCC(=O)N4CCCC4)c3C2)cc1	-22%	·	-32%	-6%	-4%	·
c1ccc2sc(N3CCN(Cc4cc5n(n4)CCCNC5)CC3)nc2c1	-14%	0%	-20%	7%	21%	i
COc1ccc(-c2noc([C@@H]3C[C@H](NS(=O)(=O)c4ccc(F)cc4)CN3C)n2)cc1	?	-23%[70.6 µM]	?	-17%[87.6 µM]	121%[87.6 µM]	18µM*
COc1cc(-c2nc(-c3c(C)noc3C)cc3c2cc(C)n3C)ccn1	?	-1%[70.6 µM]	?	-8%[87.6 µM]	25%[87.6 µM]	i
Cc1ccc(-c2ccccc2CN2CCC(C(=O)NCC(F)(F)F)CC2)cc1Cl	50µM*	·	?	-9%	?	·
CC1=Nc2cc(C(=O)NCCCN(C)C)ccc2Sc2ccc(Cl)cc21	25µM*	-12%	22µM*	-8%	-2%	i
